Data: ChEMBL document CHEMBL1201862, “PubChem BioAssay data set” (2004)
About 4,000 (6.9%) of roughly 58,000 sequences were called active. No cut-off for these calls is given here. Only a sample is shown. Measured potencies and affinities stand elsewhere.

What follows are substances tested on HCT-15.
For “cis-Bis[[(trimethylsilyl)methyl]amino]tetrachloroplatinum(IV), CHEMBL2146191”, the GI50 was 3.42 µM.
Work on “[Bis(aminomethyl)tetramethylenesilane]dichloropaltinum(II), CHEMBL2146205” yielded a GI50 of 20.5 µM.
With “[Bis(aminomethyl)dimethylsilane]tetrachloroplatinum(IV), CHEMBL2146190” the GI50 was 8.45 µM.
With CISPLATIN, CHEMBL11359 the GI50 was 7.21 µM.
For “[Bis(aminomethyl)dimethylsilane]dichloroplatinum (II), CHEMBL2146201”, the GI50 was 27.5 µM.
With “[Bis(aminomethyl)tetramethylenesilane]tetrachloropaltinum(IV), CHEMBL2146189” the GI50 was 3.62 µM.
Substance “mu-(1,7-nanodiamine-N,N')bis-(cis-aminedichloroplatimum (II)), CHEMBL2146215” has a GI50 of 37.1 µM.
“[Bis(aminomethyl)pentamethylenesilane]dichloropaltinum(II), CHEMBL2146202” was tested, and the GI50 was 5.21 µM.
Work on “[Bis(aminomethyl)pentamethylenesilane]tetrachloropaltinum(IV), CHEMBL2146204” yielded a GI50 of 0.953 µM.
Work on “[Bis(aminomethyl)diethylsilane]tetrachloroplatinum(IV), CHEMBL2146203” yielded a GI50 of 2.45 µM.
“[Bis(aminomethyl)ethylmethylsilane]tetrachloroplatinum(IV), CHEMBL2146192” gave a GI50 of 3.5 µM.
